# Hits are enriched below; roughly 7.2% of the tested compounds scored in any of these assays.
# AHR activator = activators of human aryl hydrocarbon receptor | P35869 | AHR-responsive luciferase reporter cells, luminescence | activation, % at 5 µM | hit rate 2.5% among 320,000 | AID 2796; in the data active means activation above about 47%;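 further: 0% = vehicle wells and 100% = reference agonist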
# SUMO Mot1 rescue = SUMOylation pathway inhibition by Mot1-301 growth rescue; growth rescue, % at 18.8 µM; S. cerevisiae Mot1-301 growth rescue, ATP luminescence, 38.5C; percent above DMSO median, 100 means doubled; hit rate 1% among 320,000;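 active means every valid replicate shows activation above 250% relative to neutral control wells; inactive means the rest, any valid replicate at or below 250%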;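 further: OY570 slx delta 5 strain wells were the positive control but not used for scaling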
# ALR inh = inhibitors of human sulfhydryl oxidase ALR | P55789 | purified ALR, DTT oxidation, H2O2 HRP-luminol luminescence | inhibition, % (test concentration not listed) | hit rate 3.8% among 290,000;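 active means mean replicate inhibition above about 79%, with every replicate also reaching it, limit read from the data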
# Target sequence (P55789 whole entry, looked up): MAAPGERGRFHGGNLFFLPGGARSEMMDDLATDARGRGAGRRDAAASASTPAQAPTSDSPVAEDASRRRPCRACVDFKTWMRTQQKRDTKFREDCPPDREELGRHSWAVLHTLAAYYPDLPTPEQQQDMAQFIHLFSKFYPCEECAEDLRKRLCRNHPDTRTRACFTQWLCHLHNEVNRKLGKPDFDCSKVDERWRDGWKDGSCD
# Efflux pump inh = blocks antifungal efflux pumps in multiplex yeast assay. hit rate 0.44% among 330,000. S. cerevisiae Candida pump triplex, Nile Red efflux. inhibition, % at 10 µM;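 active means plate passing quality check with inhibition over a set limit, or well fluorescence over plate mean plus 4 SD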;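 further: Nile Red retained in pooled yeast measured as flow cytometry median fluorescence; 0% = buffer negative control and 100% = Enniatin B positive control; higher means more Nile Red kept so more efflux inhibition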
# A1 inh = inhibitors of the anti-apoptotic protein A1, read as caspase activation; AID 2462; caspase activation, % (no concentration beside the values); MEF A1-2A-BIM cells, Caspase-Glo 3/7 luminescence, 3 h; percent of clofoctol response, vehicle zero; hit rate 0.066% among 330,000;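 active means over half of replicate activation scores above 10%, or exactly half above 10 with the replicate mean above 10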
# VLA-4 inh = inhibition in a human VLA-4 binding assay. hit rate 0.2% among 330,000. AID 2557. VLA-4 expressing cells, ligand binding flow cytometry. inhibition, % (about 7 µM as worked out from the volumes in the protocol); in the data active means inhibition above about 50%
# An asterisk follows results filed as active; nt = not tested or not shown; + = active, no number.
SMILES,AHR activator,SUMO Mot1 rescue,ALR inh,Efflux pump inh,A1 inh,VLA-4 inh
O=c1cc(-c2ccccc2Cl)oc2c(Br)ccc(O)c12,47.4*,-5.6,-3.0,-0.1,-0.5,22.8
CCn1nc(CC(C)C)cc1C(=O)N1CCCC(Nc2ccc(OC)cc2)C1 (stereo not given),0.6,420.4,98.5*,0.0,0.2,1.4
COc1cc2c(cc1OC)C(C)N(C(C)=O)CC2 (stereo not given),1.1,7.0,-1.6,-0.1,0.0,8.7
O=C(NC1CCCc2ccccc21)N[C@@H](Cc1ccccc1)C(=O)O (stereo not given in full),7.4,-8.7,-11.5,0.0,0.4,5.4
Cc1cc(N2CCOCC2)nc2ccc(NC(=S)NC(C)C)cc12,0.9,16.4,92.7*,0.1,-0.1,9.7
COc1ccc(CNc2nc3ccccc3n2CCN2CCCCC2)cc1,-1.0,-8.0,96.8*,0.3,-0.6,-13.5
N#Cc1ccc(CN2CCN(C(=O)C3CC(=O)N(c4ccccc4F)C3)CC2)cc1 (stereo not given),-1.1,1.2,1.4,0.1,1.7,10.5
Cc1cc(-n2c(SCC(=O)NCCC3=CCCCC3)nc3n[nH]c(C)c3c2=N)ccc1Cl,53.2*,-5.7,-2.3,-0.3,0.9,-5.1
COc1ccc(N2CCN(C(=O)CCCCn3c(=O)[nH]c4ccsc4c3=O)CC2)cc1,2.9,nt,83.2*,-0.1,1.5,-4.8
COc1cc(/C=C(/NC(C)=O)C(=O)O)cc(Cl)c1OCc1ccc(Br)cc1,1.6,2.6,94.9*,0.0,1.8,1.6
CCc1nnc(NS(=O)(=O)c2ccc(NC(=S)NC(=O)c3ccc(F)cc3)cc2)s1,-2.9,6.3,50.6,0.0,0.5,3.2
COCCn1c(SCC(=O)Nc2ccc(OC)cc2)nnc1-c1ccoc1C,1.8,222.4,-1.1,-0.1,0.6,2.5
Cc1cccc(Nc2nc(NCC3CCCO3)nc(N)c2[N+](=O)[O-])c1 (stereo not given),8.5,2.2,3.9,0.2,-0.9,-9.8
O=C(CSCC(=O)OCn1nnc2ccccc2c1=O)Nc1ccc(Cl)cc1,-2.9,17.7,97.8*,0.1,0.5,6.8
CCOc1ccc(CCN2C(=O)c3ccc(C(=O)O)cc3C2=O)cc1OCC,0.5,-2.0,-1.0,-0.1,-0.1,-3.3
O=C(O)CN1C(=O)COc2ccc(S(=O)(=O)N3CCCCCC3)cc21,0.4,-1.3,-2.7,-0.2,2.2,-4.3
O=C(Cc1cccs1)N1CCN(S(=O)(=O)c2cccc([N+](=O)[O-])c2)CC1,-1.0,3.1,-10.1,0.0,-0.2,20.0
COc1ccc(-n2c(=S)[nH]c3cc(C(=O)Nc4ccc(C)c(F)c4)ccc3c2=O)c(OC)c1,1.2,11.1,-2.1,0.1,0.4,-1.2
Cc1nc(-c2ccccc2)sc1-c1n[nH]c(=S)n1C,93.5*,-34.5,92.0*,-0.1,-0.4,27.0
C(=C\c1ccccc1)/C=N/Nc1nc2ccccc2[nH]1,65.5*,4.0,41.3,0.0,-6.5,-3.1
O=C(N/N=C/c1ccc2ccccc2c1)c1ccc(COc2ccc3c(c2)CCC3)o1,47.2*,5.9,-4.2,-0.1,-0.2,-3.7
S=c1[nH]ncn1/N=C/c1cccc(Oc2ccccc2)c1,3.1,9.6,98.8*,0.2,0.4,6.2
O=C(Cc1cccs1)Nc1nc2c(ccc3ccccc32)s1,60.5*,16.7,-19.5,0.3,1.2,4.3
Cc1cc(-c2n[nH]c(=S)n2/N=C/c2ccc(Br)s2)n[nH]1,21.5,-9.2,96.7*,0.2,0.0,3.7
Nc1ccc(Nc2nc3ccccc3[nH]2)cc1,10.0,-8.4,42.2,0.1,0.0,8.2
SMILES,AHR activator,SUMO Mot1 rescue,ALR inh,Efflux pump inh,A1 inh,VLA-4 inh
Cc1ccccc1NC(=O)CSc1nc(O)cc(=O)n1C,-0.1,-7.8,98.8*,-0.1,0.2,-3.5
C=CCn1c(-c2cccs2)nc2nc3ccccc3nc21,70.3*,-15.8,-1.4,0.0,0.1,-2.3
Cc1cc(OCC(=O)NCc2cccnc2)c2c(C)c(C)c(=O)oc2c1,15.8,2.8,0.0,-0.1,1.2,16.2
CN(NC(=O)C(C)(C)C)c1nc(-c2ccccc2)nnc1C(F)(F)F,0.7,131.5,-11.0,-0.1,1.6,18.4
COc1cc2cc(C(=O)N/N=C/c3ccccc3Cl)[nH]c2cc1OC,-2.1,-21.5,-1.2,-0.1,0.1,4.6
O=C(c1ccc(NS(=O)(=O)c2cccc3cccnc23)cc1)N1CCCCC1,1.1,-5.8,-1.2,0.0,0.0,-0.8
Cc1ccc(OCC(=O)OCC(=O)N2c3ccccc3CC2C)cc1C (stereo not given),-1.3,58.9,nt,0.0,-1.2,5.5
Cc1ccc(-c2csc3ncnc(Nc4ccc(N5CCOCC5)cc4)c23)cc1,78.1*,10.9,-1.4,-0.1,-2.3,-7.2
NC(=O)C1CCN(c2nc(-c3ccc(Br)cc3)cs2)CC1,44.5,16.3,nt,0.8,-0.1,-8.9
Cc1[nH]c2ccccc2c1/C=C(\C#N)S(=O)(=O)c1ccccc1,0.4,-10.1,97.2*,0.0,0.8,-117.1
Nc1c(Nc2ccccc2)c2ccccc2oc1=O,0.0,37.4,98.5*,0.1,-0.9,11.5
Cc1ccc(-c2cc3nc(C)cc(C)n3n2)cc1,61.9*,34.5,-3.0,-0.2,-4.0,0.1
COc1cc(N/N=C(\C)c2ccc(N)cc2)nc(-c2ccccc2)n1,46.1,-13.6,97.8*,-0.1,1.6,-10.0
C=C(Cl)COc1cc(C)cc2oc(=O)cc(CC)c12,6.2,329.2*,-10.7,0.1,-1.4,2.9
O=C1CCC(=O)N1CNc1ccc(Oc2ccccc2)cc1,-0.4,10.2,98.4*,0.0,-0.7,3.6
COc1ccc(-n2nc3cc(C)c(NC(=O)c4cccnc4)cc3n2)cc1,1.4,-4.4,1.6,-0.1,-0.3,1.1
COc1ccc(C2=NCCn3nc4ccccc4c32)cc1,54.2*,5.6,2.1,-0.2,0.1,28.1
Cc1cc(NC(=O)COC(=O)[C@H](Cc2c[nH]c3ccccc23)NC(=O)c2ccc(F)cc2)no1,2.6,-18.6,-11.0,0.0,0.7,-1.0
CCOCCCNc1nc(C)nc2c1nnn2Cc1c(F)cccc1Cl,4.2,-4.0,-4.6,-0.1,0.2,15.5
Cc1cc(C)n(CCCNC(=O)CCNS(=O)(=O)c2ccccc2C(F)(F)F)n1,-1.2,-6.6,-3.0,0.1,-0.3,-5.1
O=S(=O)(c1ccc(F)cc1)c1snnc1-c1ccccc1,-0.1,213.5,13.2,0.0,0.6,-4.0
COCCn1nnnc1CN(Cc1ccco1)Cc1cc2cc3c(cc2[nH]c1=O)OCO3,71.9*,6.1,5.9,0.1,0.2,2.8
CCCC(C)C(=O)Nc1nc(C)c(-c2csc(Nc3ccc(Cl)cc3)n2)s1 (stereo not given),78.7*,18.0,-4.4,0.0,-1.6,16.4
Cc1oc(-c2ccccc2F)nc1CSCC(=O)NCc1ccc2c(c1)OCO2,16.4,-4.4,97.9*,0.1,-0.3,13.1

# Source: PubChem
